Experimental data taken from PubChem BioAssay (NCI).
The panel holds about 83,000 compounds, 20% with a hit somewhere; the sample as a whole holds those more often.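 Step 1: grow cells in 96-well plates. Step 2: add test compound at a single concentration. Step 3: incubate 48 h. Step 4: record percent growth.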 Unmarked numbers belong to inactive results. The source made the active and inactive calls. How the source made its calls: active means growth percent below 10; inactive means the rest.

What was measured:
Assay in all cases: NCI-60 one-dose screen, 48 h (100 = growth as untreated, 0 = no growth, -100 = all killed)
Conditions in all cases: 10 µM unless noted
SR leukemia = test system: SR leukemia
RPMI-8226 leukemia = test system: RPMI-8226 leukemia
OVCAR-8 ovarian = test system: OVCAR-8 ovarian
OVCAR-5 ovarian = test system: OVCAR-5 ovarian
SK-OV-3 ovarian = test system: SK-OV-3 ovarian
IGROV1 ovarian = test system: IGROV1 ovarian
OVCAR-3 ovarian = test system: OVCAR-3 ovarian
HS 578T breast = test system: HS 578T breast
NCI/ADR-RES ovarian = test system: NCI/ADR-RES ovarian
T-47D breast = test system: T-47D breast
BT-549 breast = test system: BT-549 breast
MDA-MB-435 melanoma = test system: MDA-MB-435 melanoma
SW-620 colon = test system: SW-620 colon
MCF7 breast = test system: MCF7 breast
HCT-116 colon = test system: HCT-116 colon
HCC-2998 colon = test system: HCC-2998 colon
KM12 colon = test system: KM12 colon

| SMILES | growth (SR leukemia) | growth (RPMI-8226 leukemia) | growth (OVCAR-8 ovarian) | growth (OVCAR-5 ovarian) | growth (SK-OV-3 ovarian) | growth (IGROV1 ovarian) | growth (OVCAR-3 ovarian) | growth (HS 578T breast) | growth (NCI/ADR-RES ovarian) | growth (T-47D breast) | growth (BT-549 breast) | growth (MDA-MB-435 melanoma) | growth (SW-620 colon) | growth (MCF7 breast) | growth (HCT-116 colon) | growth (HCC-2998 colon) | growth (KM12 colon) |
| --- | --- | --- | --- | --- | --- | --- | --- | --- | --- | --- | --- | --- | --- | --- | --- | --- | --- |
| CC1(C)CC[C@]2(C(N)=O)CC[C@]3(C)C(=CC[C@@H]4[C@@]5(C)C/C(=C/c6cccnc6)C(=O)C(C)(C)[C@@H]5CC[C@]43C)[C@@H]2C1 | 8.68% [100 µM] (active) | -37.1% [100 µM] (active) | -21.6% [100 µM] (active) | -64% [100 µM] (active) | 6.72% [100 µM] (active) | -29.5% [100 µM] (active) | -64.2% [100 µM] (active) | 1.61% [100 µM] (active) | -25.7% [100 µM] (active) | 2.41% [100 µM] (active) | -47.9% [100 µM] (active) | -34.6% [100 µM] (active) | -32.4% [100 µM] (active) | -9.32% [100 µM] (active) | -48.2% [100 µM] (active) | -73.4% [100 µM] (active) | -37.2% [100 µM] (active) |
| CC1(C)CC[C@]23CC[C@]4(C)[C@H](CC[C@@H]5[C@@]6(C)C/C(=C/c7cccnc7)C(=O)C(C)(C)[C@@H]6CC[C@]54C)[C@H]2[C@H]1OC3=O | 42.4% [100 µM] | 11.3% [100 µM] | 42.4% [100 µM] | 79.7% [100 µM] | 64.6% [100 µM] | 66.8% [100 µM] | 49.3% [100 µM] | 54.6% [100 µM] | 50.1% [100 µM] | 23.5% [100 µM] | 31.7% [100 µM] | 36% [100 µM] | 32.9% [100 µM] | 21.7% [100 µM] | 15.6% [100 µM] | 49.9% [100 µM] | 33.4% [100 µM] |
| CC(C)=CC/C=C(/C)[C@H]1CC[C@]2(C)[C@@H]1CC[C@@H]1[C@@]3(C)CC/C(=N/O)C(C)(C)[C@@H]3CC[C@]12C | 45.2% [100 µM] | 52% [100 µM] | 40.8% [100 µM] | 80.6% [100 µM] | 68.8% [100 µM] | 76.2% [100 µM] | 52.4% [100 µM] | 64.3% [100 µM] | 63.9% [100 µM] | 27.2% [100 µM] | 61.5% [100 µM] |  | 61.3% [100 µM] | 36.1% [100 µM] | 24.1% [100 µM] | 69.5% [100 µM] | 51.6% [100 µM] |
| O=C(N=c1n(-c2ccccc2)nc2n1CCN2C1=NCCN1)c1ccc(Cl)cc1 | 43.6% | 91.9% | 98.7% | 95.9% | 90.2% | 58% | 91.7% | 93.1% | 93.6% | 83.9% | 101% |  | 79.5% |  | 103% | 73% | 99.3% |
| O=C(Nc1ccccc1)Nc1ccc(C(=O)/C=C/c2ccc(N3CCCC3)cc2)cc1 | 98.9% | 78.3% | 81.7% | 83.2% | 66.1% | 92.1% | 43% | 38.2% | 28.6% | 58.9% | 93.3% | 4.29% (active) | 83.6% | 66% | 52.9% | 81.4% | 52.5% |
| CC1(C)CC[C@]2(C(N)=O)CC[C@]3(C)C(=CC[C@@H]4[C@@]5(C)C/C(=C/c6ccncc6)C(=O)C(C)(C)[C@@H]5CC[C@]43C)[C@@H]2C1 | 2.61% [100 µM] (active) | -29.1% [100 µM] (active) | -28.6% [100 µM] (active) | -81.9% [100 µM] (active) | -45.7% [100 µM] (active) | -72.3% [100 µM] (active) | -69.5% [100 µM] (active) | -22.1% [100 µM] (active) | -48% [100 µM] (active) | -24.8% [100 µM] (active) | -24.9% [100 µM] (active) | -56.3% [100 µM] (active) | -32.1% [100 µM] (active) | -36.6% [100 µM] (active) | -22.7% [100 µM] (active) | -50.4% [100 µM] (active) | -52.3% [100 µM] (active) |
| N#C/C(C(=O)c1ccccc1)=C1/C(=O)Nc2ccccc21 | 112% | 112% | 97.2% | 101% | 85.3% | 86.1% | 108% | 91.4% | 103% | 97.1% | 48.3% | 97.6% | 95.9% | 89.1% | -50.4% (active) | 112% | 100% |
| CCOC(=O)c1cnc2ccc(Br)cc2c1Nc1cccc(S(N)(=O)=O)c1 | 94.6% | 97% | 92.8% | 93.6% | 105% | 99.6% | 102% | 98.5% | 97.4% | 81.4% | 96.3% |  | 99.2% | 93.8% | 85.6% | 115% | 96% |
| O=C(Nc1cccc2ccccc12)c1cc2ccccc2cc1O | 16% | 15.1% | 12.2% | 105% | 0.954% (active) | 7.48% (active) | 19.9% | 32.2% | 4.52% (active) | 14.4% | 11.6% |  | 16.6% | 8.7% (active) | 7.65% (active) | 27.7% | 10.2% |
| CCOc1ccc(S(=O)(=O)Nc2ccc3c(c2)N(S(=O)(=O)CC)CCC3)cc1 | 97.6% | 77.1% | 77.5% | 94.6% | 72.7% | 71.3% | 54.3% | 80.7% | 89.9% | 68.1% | 95.2% | 78.8% | 68.3% | 44.9% | 90.8% | 78.2% | 77% |
| CCCCNC(=O)NS(=O)(=O)Cc1ccccc1 | 108% | 95.8% | 100% | 108% | 107% | 97.3% | 109% | 107% | 112% | 113% | 104% | 116% | 108% | 96.6% | 112% | 110% | 109% |
| Cc1ccc(NC(=S)/N=c2/n(-c3ccccc3)nc3n2CCN3C2=NCCN2)cc1 | 112% | 104% | 105% | 98.2% | 114% | 120% | 129% | 111% | 112% | 92.2% |  | 105% | 97% | 94.6% | 48.6% | 102% | 109% |
| N#C/C(C(=O)c1ccccc1)=C1/C(=O)Nc2ccc(Br)cc21 | 101% | 102% | 99.5% | 107% | 85.7% | 90.9% | 107% | 92.5% | 98.8% | 90.5% |  | 102% | 97% | 95.9% | 99.8% | 99.7% | 105% |
| COC(=O)c1cc(O)c2c(c1C(=O)OC)C[C@H]1[C@@H]3CC=C4C[C@@H](O)CC[C@]4(C)[C@H]3CC[C@]21C | 31.5% | 16.6% | 63.9% | 61.4% | 83.7% | 72.8% | 33.2% | 31.5% | 44.2% | 36% | 32.3% | 37.6% | 44.9% | 37.2% | 22% | 41.6% | 36.3% |
